Assay [1] has as its target Cellular tumor antigen p53 (Homo sapiens) (UniProt P04637). Nature of the assay: Primary qHTS for small molecule compounds that upregulate eGFP-tagged delta133p53alpha (in N-terminal) cells. (AID 2060322). Further: nearly all actives have a fitted effect of over 75% in size. Further: potency means the concentration at half of the fitted maximal effect.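 On activation: cells pre-induced with doxycycline then dosed without doxycycline; series mostly up to about 56 µM; 0% = DMSO vehicle and 100% = reference activator.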 Conditions: NCI-H358 eGFP-delta133p53alpha fluorescence, 24 h; activation: hits give high values. In a few lines:
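NCI-H358 cells pre-induced 24 h with 10 ng/ml doxycycline for eGFP-delta133p53alpha, plated dox-free and exposed 24 h at 37C to titrated compounds. Fixed, Hoechst-stained; gated GFP peak intensity by laser scanning cytometry, normalized to DMSO (0%) and 57.5 uM 5-azacytidine (100%).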

Assay [2] has as its target Aldehyde dehydrogenase, mitochondrial (Homo sapiens) (UniProt P05091). As to the kind of experiment: qHTS for Inhibitors of the Aldehyde Dehydrogenase Family (ALDH2) Primary screen (AID 2061308).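 Further: plate controls were vehicle for no effect and reference inhibitor for full effect; nearly all actives have a fitted effect of over 55% in size.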 A general note: qHTS replaces the single test concentration by a dilution series.
For assay [3], the target named is Retinaldehyde dehydrogenase 3 (Homo sapiens) (UniProt P47895). Nature of the assay: qHTS for Inhibitors of the Aldehyde Dehydrogenase Family (ALDH1A3) Primary screen (AID 2061315).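 Further: plate controls were DMSO vehicle for no effect and reference inhibitor for full effect.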

Among the data in PubChem BioAssay (NCATS) are activation, Potency and activity change, negative = inhibition values, retold here.

Values joined by “and” are separate entries in the source; they are usually repeats but may differ in a detail not shown here. Equal values may be shown once. Inconclusive results are not listed. Values without a mark were called inactive. Active and inactive are the calls of the source. The call rests on the fitted dose curve; in most records, active means well fitted curve in the direction sought with a large enough effect; inconclusive means small, poorly fitted or top-dose-only effect, or another doubt; inactive means no such curve, though single readings can be large; an effect the other way counts as inactive or inconclusive.

Sequence of Cellular tumor antigen p53 (Homo sapiens) (P04637 whole entry, looked up): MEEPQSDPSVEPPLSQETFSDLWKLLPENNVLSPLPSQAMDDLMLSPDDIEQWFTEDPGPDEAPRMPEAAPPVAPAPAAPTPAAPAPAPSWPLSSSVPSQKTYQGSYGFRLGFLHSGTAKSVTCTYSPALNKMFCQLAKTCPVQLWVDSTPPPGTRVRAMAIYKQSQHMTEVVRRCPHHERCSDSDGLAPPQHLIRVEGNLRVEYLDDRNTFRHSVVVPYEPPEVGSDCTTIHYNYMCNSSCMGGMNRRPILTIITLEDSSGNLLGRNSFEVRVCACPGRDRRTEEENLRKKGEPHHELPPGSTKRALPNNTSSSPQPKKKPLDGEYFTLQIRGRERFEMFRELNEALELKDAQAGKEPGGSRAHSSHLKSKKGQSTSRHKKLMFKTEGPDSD

For the molecule `Cc1cc(C(N)=O)ccc1-n1c(CCC(=O)O)ccc1-c1ccc(-n2ccnc2)cc1`, in assay [1], the activation is -2.68%. Besides, the Potency result in assay [2] and in assay [3] was “inactive” each time.

Regarding `CC(=O)c1ccc(O[C@@H]2OC[C@@H](O)[C@H](O)[C@H]2O[C@]2(CO)O[C@H](CO)[C@@H](O)[C@@H]2O)c(O)c1`, the activation in assay [1] is -9.92%. The Potency result in assay [2] and in assay [3] was “inactive” throughout.

For the molecule `CC(C)=CCc1ccc(Oc2c(O)cc(C)cc2CO)c(C(=O)O)c1O`, the activation in assay [1] was 3.82%. For the same molecule, the Potency entry in assay [2] and in assay [3] was “inactive” each time.

`C=C1CC[C@@H]2C(C)(C)CCC[C@@]2(C)[C@@H]1CC/C(=C/C(=O)OC)COC(C)=O`: the activation in assay [1] was -31.3%. The Potency entry in assay [2] and in assay [3] was “inactive” throughout.

As to `CC(=O)CCC1=C(C)C(O[C@@H]2O[C@H](CO)[C@@H](O)[C@H](O)[C@H]2O)C(O)CC1(C)C` (stereo not given in full), the activation in assay [1] was -3.82%. Besides, the Potency entry in assay [2] and in assay [3] was “inactive” in each case.

As for `C=CC(C)(O)CC/C=C(\C)C(=O)OC1C(O)C(CO)OC(OC(=O)C23CCC(C)(C)CC2C2=CCC4C5(C)CCC(OC6OC(COC7OCC(OC(C)=O)C(O)C7OC7OC(COC(C)=O)C(O)C(O)C7O)C(O)C(O)C6O)C(C)(C)C5CCC4(C)C2(C)C(O)C3O)C1OC1OCC(OC2OCC(O)C(OC3OCC(O)C(O)C3O)C2O)C(O)C1O` (stereo not given), in assay [1], the activation is -9.16%. For the same molecule, the activity change, negative = inhibition in assay [2] is 5.34% [at 11.2 µM]; in assay [3], 15% [at 11.2 µM].

Take `CC1=C(COC2OC(CO)C(O)C(O)C2O)C(C(CO)C(=O)O)CC1` (stereo not given): the activation in assay [1] was -6.87%. Moreover, the Potency result in assay [2] and in assay [3] was “inactive” in each case.

`CC1CCCC(SCC(O)C(=O)O)CC(=O)c2c(O)cc(O)cc2CC(=O)O1` (stereo not given): the activation in assay [1] was -1.53%. The Potency entry in assay [2] and in assay [3] was “inactive” each time.

Consider `O=C(O[C@H]1[C@@H]2C=CO[C@@H](O[C@@H]3O[C@H](CO)[C@@H](O)[C@H](O)[C@H]3O)[C@@H]2[C@@]2(CO)O[C@@H]12)c1ccc(O)cc1`, for which the activation in assay [1] was 4.58%. For the same molecule, the Potency entry in assay [2] and in assay [3] was “inactive” each time.

`COC(=O)[C@@]1(O)C=CC[C@@H]2[C@@]3(C)C[C@@H](c4ccoc4)OC(=O)[C@H]3CC[C@]21C`: the activation in assay [1] is 7.14%. Besides, the Potency entry in assay [2] and in assay [3] was “inactive” each time.

In the case of `CO[C@@H]1[C@]2(O)C(=O)N3/C=C\C(C)(C)c4[nH]c5ccccc5c4/C=C\3C(=O)N2[C@]23[C@H](CO)C(C)(C)N2c2ccccc2[C@]13O`, the activation in assay [1] was 8.4%. Besides, the Potency entry in assay [2] and in assay [3] was “inactive” each time.

As to `CN1CCN(C(c2ccccc2)c2ccccc2)CC1`, the activation in assay [1] was 14.2% and -0.955%. For the same molecule, the Potency entry in assay [2] and in assay [3] was “inactive” in each case.

Consider `CC(=O)OC1C(OC(=O)c2ccccc2)C2C(C)(C)CCC(OC(C)=O)C2(C)C23CCC(C)(C2)C(=O)CC13` (stereo not given), for which, in assay [1], the activation was -14.5%. The Potency entry in assay [2] and in assay [3] was “inactive” each time.

As for `CC1(C)CCC[C@@]2(C)C1[C@H](OC(=O)/C=C/C=C/C(=O)O)C=C1COC(=O)[C@@]12O` (stereo not given in full), the activation in assay [1] is -13%. The Potency result in assay [2] and in assay [3] was “inactive” each time.

For `COc1cc2oc(-c3ccc(O)cc3O)cc2c(OC)c1CC=C(C)C`, the activation in assay [1] was 9.82%. In addition, the Potency entry in assay [2] and in assay [3] was “inactive” each time.

Turning to `C1=Cc2ccccc2C(=C2CCN(CCCCc3nn[nH]n3)CC2)c2ccccc21`, in assay [1], the activation was -3%. Also, the Potency entry in assay [2] and in assay [3] was “inactive” throughout.

With `CN1CCN(c2ccc(Nc3cc(-c4cccc(-n5ccc6cc(C7CC7)cc(F)c6c5=O)c4CO)cn(C)c3=O)nc2)CC1`, the activation in assay [1] is 2.68%. In addition, the Potency entry in assay [2] and in assay [3] was “inactive” each time.

Consider `COc1ccc(CCc2nc3cc(-c4c(C)noc4C)ccc3n2CC(C)N2CCOCC2)cc1Cl` (stereo not given), for which the activation in assay [1] is 3.67%. The Potency result in assay [2] and in assay [3] was “inactive” throughout.

In the case of `CC1(C)CC[C@]2(C(=O)O)[C@H](O)C[C@]3(C)C(=CCC4[C@@]5(C)CC[C@H](O[C@@H]6O[C@H](CO[C@@H]7OC[C@H](O)[C@H](O)[C@H]7O[C@@H]7OC[C@H](O)[C@H](O)[C@H]7O)[C@@H](O)[C@H](O)[C@H]6O)C(C)(C)C5CC[C@]43C)[C@@H]2C1` (stereo not given in full), in assay [1], the activation is -4.46%. In addition, the Potency result in assay [2] and in assay [3] was “inactive” throughout.

As for `C=C(C(=O)O[C@H]1C/C(C)=C/CC/C(CO)=C/[C@H]2OC(=O)C(=C)[C@H]12)C(O)CO` (stereo not given in full), the Potency in assay [1] was 18.6 µM (active). Besides, the Potency entry in assay [2] and in assay [3] was “inactive” throughout.

Take `CC/C=C\CCO[C@@H]1O[C@H](CO)[C@@H](O)[C@H](O)[C@H]1O`: the activation in assay [1] was -18.3%. For the same molecule, the Potency entry in assay [2] and in assay [3] was “inactive” each time.

For `COc1c(-c2ccc(O)cc2)cc(OC)c2c1oc1cc(O)c(OC3OC(CO)C(O)C3O)cc12` (stereo not given), in assay [1], the activation is 1.79%. Besides, the Potency result in assay [2] and in assay [3] was “inactive” each time.

For `C=C1CCC2(OC1)OC1CC3C4CC=C5CC(O)CC(O[C@@H]6OC[C@@H](O)[C@H](O)[C@H]6O)C5(C)C4CCC3(C)C1(O)C2C` (stereo not given in full), the activation in assay [1] was 5.34%. Moreover, the Potency entry in assay [2] and in assay [3] was “inactive” throughout.

Regarding `CC(=O)OC1(C)CC(O)C2(O)C=COC(OC3OC(CO)C(O)C(O)C3O)C12` (stereo not given), the activation in assay [1] is -16.8%. Moreover, the Potency result in assay [2] and in assay [3] was “inactive” in each case.

As to `C=CC1(C)CC2CCC3C(C)(C(=O)O)CCCC3(C)C2=CC1=O` (stereo not given), the activation in assay [1] is -16%. Further, the Potency result in assay [2] and in assay [3] was “inactive” throughout.
